Bioassay records (PubChem)
HIF-2a block – HIF-2a reporter inhibitors, primary screen, luminescence, 786-0 RCC cells. 786-0 RCC cells HIF-2a reporter, luciferase luminescence, overnight. inhibition, % at 18.8 µM. hit rate 0.72% among 360,000;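 active means inhibition of the luminescence signal of 40% or more relative to plate controls, in a single-dose primary screen at 18.75 µM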
Peg3 promoter – Peg3 promoter-driven luciferase inhibitors, primary screen, cell-based, HeLa, luciferase luminescence; HeLa PEG-Prom luciferase reporter, overnight; inhibition, % at 20 µM; hit rate 1.7% among 360,000;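 active means inhibition of at least 50% at 20 µM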
ABHD5-PLIN5 inh – ABHD5-PLIN5 interaction inhibitors, primary screen, cell lysate, split luciferase complementation, luminescence | Split G. princeps luciferase complementation, 4 h | inhibition, % at 4 µM | hit rate 0.78% among 360,000 | AID 602281, 2012;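 active means inhibition above the mean inhibition across every tested compound plus 3 SD, cut at about 22% in these data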
KKLEB tox – cytotoxicity in KKLEB CF airway cells, primary screen, cytotoxicity control for CF NF-kB inhibitor project, cell-based, uHTS, fluorescence assay plates; KKLEB CF airway cells viability, ATPlite luminescence, overnight; active compounds read low; cells stimulated with P. aeruginosa culture filtrate; activity change (cytotoxicity), % at 5 µM; hit rate 0.36% among 360,000; AID 602141, 2011;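 active means corrected activity change at or below -50% at 5 µM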
Mdm2-MdmX inh – inhibitors of human Mdm2-MdmX association, primary screen, cell-based, luminescence, split luciferase, SaOS-2, uHTS; inhibition, % at 8 µM; hit rate 3% among 330,000; Protein Mdm4 (Homo sapiens) + E3 ubiquitin-protein ligase Mdm2 (Homo sapiens), …; SaOS-2 split-luciferase Mdm2/MdmX complementation;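 active means inhibition of at least 50% at 8 µM in the primary screen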
Target sequence (O15151 whole entry, looked up): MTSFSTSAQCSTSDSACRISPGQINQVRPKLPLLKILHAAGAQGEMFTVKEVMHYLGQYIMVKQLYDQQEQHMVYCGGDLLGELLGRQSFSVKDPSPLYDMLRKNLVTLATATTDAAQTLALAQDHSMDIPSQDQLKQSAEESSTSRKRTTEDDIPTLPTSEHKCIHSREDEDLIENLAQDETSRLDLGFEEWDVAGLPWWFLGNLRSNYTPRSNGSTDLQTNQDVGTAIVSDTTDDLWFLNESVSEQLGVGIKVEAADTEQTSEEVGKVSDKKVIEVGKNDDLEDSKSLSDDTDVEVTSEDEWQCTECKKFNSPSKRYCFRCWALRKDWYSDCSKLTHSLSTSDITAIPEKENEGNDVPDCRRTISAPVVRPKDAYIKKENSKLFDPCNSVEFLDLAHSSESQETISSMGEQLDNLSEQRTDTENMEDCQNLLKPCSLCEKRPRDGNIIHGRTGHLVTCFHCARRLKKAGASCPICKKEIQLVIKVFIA
Target sequence (Q00987 whole entry, looked up): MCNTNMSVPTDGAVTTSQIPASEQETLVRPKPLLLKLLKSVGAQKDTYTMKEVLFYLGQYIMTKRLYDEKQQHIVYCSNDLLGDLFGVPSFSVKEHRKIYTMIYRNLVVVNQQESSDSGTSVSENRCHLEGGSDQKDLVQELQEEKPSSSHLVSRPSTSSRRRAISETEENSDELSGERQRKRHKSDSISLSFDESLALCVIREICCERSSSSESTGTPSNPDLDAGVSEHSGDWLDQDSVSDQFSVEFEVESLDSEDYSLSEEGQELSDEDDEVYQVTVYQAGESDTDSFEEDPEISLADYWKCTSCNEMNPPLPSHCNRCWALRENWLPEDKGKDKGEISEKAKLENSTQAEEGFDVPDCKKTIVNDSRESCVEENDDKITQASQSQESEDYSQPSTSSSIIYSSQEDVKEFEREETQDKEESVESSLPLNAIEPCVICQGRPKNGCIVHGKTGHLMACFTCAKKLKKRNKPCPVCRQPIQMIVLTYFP
CF NFkB inh – inhibitors of PAF-induced NF-kB signaling, primary screen, cell-based, GFP fluorescence, uHTS; hit rate 0.86% among 360,000; KKLEB NF-kB-GFP reporter, GFP fluorescence overnight; inhibition, % at 5 µM;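 active means at least 50% inhibition at 5 µM, scaled per plate between neutral and stimulator controls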;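 further: PAF is a Pseudomonas aeruginosa culture filtrate used as stimulus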
Mdm2 MdmX conf-1 – Mdm2-MdmX complex disruptors, retested hits, confirmation, luminescence, single concentration. shares compounds with Mdm2-MdmX inh. Mdm2-MdmX binding, luminescent assay. inhibition, % at 8 µM. hit rate 55% among 10,000
Full FLuc ctr – full-length luciferase signal inhibition, confirmation, counter-screen for Mdm2/MdmX interaction inhibitor project, cell-based, single concentration, SaOS-2 | shares compounds with Mdm2-MdmX inh | SaOS-2 full-length luciferase counterscreen, luminescence | inhibition, % at 8 µM | hit rate 77% among 6,200;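 active means mean inhibition at 8 µM reaching about 37%, which flags the compound as non-specific, limit read from the data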;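 further: p53-null SaOS-2 cells with luciferase driven by a doxycycline-inducible promoter; compound on cells about two nights before reading with doxycycline added after day one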
CF NFkB conf – inhibitors of PAF-induced NF-kB signaling, retest, confirmation, cell-based, GFP fluorescence, single concentration; KKLEB CF airway cells, overnight; hit rate 64% among 1,300; AID 602472, 2012; shares compounds with CF NFkB inh; inhibition, % at 5 µM;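 further: stimulus PAF is a Pseudomonas aeruginosa filtrate and not platelet activating factor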
ABHD5-PLIN5 conf – ABHD5-PLIN5 interaction inhibitors, confirmation, biochemical, luminescence; shares compounds with ABHD5-PLIN5 inh; inhibition, % at 4 µM; hit rate 67% among 2,200; AID 651612, 2012; in the data active means inhibition above about 23%
HNF4 split-luc – HNF4 dimerization inhibitors, counter-screen for ABHD5-PLIN5 interaction inhibitor project, biochemical, split-luciferase complementation, luminescence | shares compounds with ABHD5-PLIN5 inh | inhibition, % at 4 µM | hit rate 77% among 2,200 | AID 651674, 2012;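 active means mean inhibition across replicate wells exceeding the computed hit threshold, cut at about 13% in these data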;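 further: light from luciferase halves that rejoin when HNF4 fusion proteins dimerize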
Mdm2 MdmX conf-2 – retested Mdm2-MdmX interaction blockers, confirmation, cell-based, luminescence, single concentration, set 2. shares compounds with HIF-2a block. SaOS-2 split-luciferase Mdm2/MdmX complementation. inhibition, % at 8 µM. hit rate 99% among 740;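 active means mean inhibition of the luminescence signal across two replicates at or above 26 percent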
HIF-2a conf – HIF-2a reporter inhibitor retest, confirmation, luminescence, 786-0 RCC cells. shares compounds with HIF-2a block. HIF-2a luciferase reporter luminescence, overnight. inhibition, % at 18.8 µM. hit rate 56% among 1,800;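 active means mean inhibition across four replicates of at least 40 percent at the single tested concentration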
HIF-1a cs – HIF-1a luciferase reporter signal reduction – MiaPaCa-2 cells, single concentration, counter-screen for HIF-2a inhibitor project, confirmation | MiaPaCa-2 HIF-1a luciferase reporter, desferoxamine, overnight | inhibition, % at 18.8 µM | shares compounds with HIF-2a block | hit rate 72% among 1,800;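 active means mean inhibition of the reporter signal across four replicates at the single tested dose of 50% or more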
A number is an active result; i = inactive; nt = no result given. Sampled rows, rich in hits. Any-hit rate of the full collection: about 4.6%. Unless noted, no stated cut-off is given here; in the data, active means inhibition above about 40%; inactive means the rest.

SMILES	HIF-2a block	Peg3 promoter	ABHD5-PLIN5 inh	KKLEB tox	Mdm2-MdmX inh	CF NFkB inh	Mdm2 MdmX conf-1	Full FLuc ctr	HIF-2a conf	HIF-1a cs	others
O=C(CNC(=O)c1ccccc1Cl)NCCc1cccs1	i	i	i	i	i	i	nt	nt	nt	nt
CCCCn1c(NC(=S)Nc2ccccc2)nc2ccccc21	42.0	i	i	i	58.3	i	i	93.7	i	50.3
S=C(NCc1ccco1)Nc1cc(-c2ccccc2)[nH]n1	i	i	i	i	i	i	nt	nt	nt	nt
Cc1nc(NCc2ccco2)c2c(C)c(C)sc2n1	i	88.1	i	i	100.4	i	95.8	53.8	nt	nt	Mdm2 MdmX conf-2=101.5
CNc1ccccc1C(=O)OCC(=O)N1CCc2ccccc2C1	i	i	i	i	nt	i	nt	nt	nt	nt
Cc1cscc(C)c1=S	i	i	i	i	nt	i	nt	nt	nt	nt
Cc1nc2sc(C(N)=O)c(N)c2c2c1CCCC2	i	i	i	i	87	70	89	49	nt	nt	CF NFkB conf=98;Mdm2 MdmX conf-2=92
CC(C)(C)c1nc(SCC(=O)Nc2nc3c(s2)CCCC3)c2ccccc2n1	i	i	i	i	97.8	i	92.8	54.3	nt	nt	Mdm2 MdmX conf-2=100.7
Nc1ccc(C(=O)n2c3ccccc3c3ccccc32)cc1	78	i	i	i	60	i	57	63	92	85
CC1CCC(C(C)C)C(OC(=O)Cn2c(-c3ccc(Cl)cc3)[n+](C)c3ccccc32)C1 (stereo not drawn)	i	76	34	-58	100	56	96	52	nt	nt	ABHD5-PLIN5 conf=i;HNF4 split-luc=i;Mdm2 MdmX conf-2=100
O=C(CCl)Nc1cc2[nH]c(=O)[nH]c2cc1Br	i	88	i	i	94	i	74	60	nt	nt	Mdm2 MdmX conf-2=103
COc1c(Cl)cc(Cl)cc1C(=O)Nc1ccc(C(=O)O)cc1	i	i	i	i	i	i	nt	nt	nt	nt
Cc1cc(C)c(C(=O)/C=C/c2ccc(C(C)C)cc2)c(=O)[nH]1	59	68	37	i	86	59	97	56	53	102	CF NFkB conf=53;Mdm2 MdmX conf-2=103
COc1ccc(C(=O)Nc2ccc3c(c2)n(C)c(=O)n3C)cc1OC	i	i	i	i	i	i	nt	nt	nt	nt
